# Laboratory results published in PubChem BioAssay (NCATS).
# Records with an inconclusive call do not appear. Active and inactive are the calls of the source. Calls follow the shape of the dose curve; as a rule, active = well fitted activation curve with a large enough effect; inconclusive = small, poorly fitted or top-dose-only effect; inactive = no such curve, though single readings can be large or run the other way.
# Biological target: Cellular tumor antigen p53 (Homo sapiens) (UniProt P04637)
# Sequence (P04637 whole entry, looked up): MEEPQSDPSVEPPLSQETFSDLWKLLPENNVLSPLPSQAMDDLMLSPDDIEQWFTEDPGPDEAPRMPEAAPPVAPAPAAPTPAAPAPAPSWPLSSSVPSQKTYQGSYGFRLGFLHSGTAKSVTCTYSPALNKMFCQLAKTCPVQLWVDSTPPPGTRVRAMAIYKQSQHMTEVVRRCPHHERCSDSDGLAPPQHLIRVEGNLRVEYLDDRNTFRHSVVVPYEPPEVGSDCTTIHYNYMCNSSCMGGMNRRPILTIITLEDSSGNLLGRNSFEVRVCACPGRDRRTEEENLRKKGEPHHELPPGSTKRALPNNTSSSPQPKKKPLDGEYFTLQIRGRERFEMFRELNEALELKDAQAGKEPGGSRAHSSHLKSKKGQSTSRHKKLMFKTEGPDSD
# Experiment: Primary qHTS for small molecule compounds that upregulate eGFP-tagged delta133p53alpha (in N-terminal) cells. (AID 2060322); also: nearly all actives have a fitted effect of over 75% in size;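 as to activation: series mostly up to about 56 µM; 0% = DMSO vehicle and 100% = reference activator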
# Conditions: NCI-H358 eGFP-delta133p53alpha fluorescence, 24 h; activation: active compounds read high
# Outline: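 NCI-H358 cells pre-induced 24 h with 10 ng/ml doxycycline to express N-terminal eGFP-delta133p53alpha, then dosed 24 h at 37C without doxycycline; fixed, Hoechst-stained, GFP intensity by laser scanning cytometry, normalized to DMSO (0%) and 57.5 uM 5-azacytidine (100%).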
# Potency is read from the fitted curve at half-maximal effect.
SMILES,activation,Potency
N#C/C(=C\c1ccc(O)c(O)c1)C(=O)c1ccc(O)c(O)c1,-3.67% (inactive),
COC(=O)c1cccnc1,-4.18% (inactive),
CCCCCCCCCC(=O)NC(CN1CCOCC1)[C@H](O)c1ccccc1 (stereo not given in full),-7.14% (inactive),
N#CC(=C(N)Sc1ccccc1N)C(C#N)=C(N)Sc1ccccc1N,,17.2 µM (active)
COc1cc(O)cc(O)c1,-1.67% (inactive),
C=CCc1ccc(O)c(OC)c1,15.1% (inactive),
CCN[C@@H]1C[C@H](N)[C@@H](OC2OC(CN)=CCC2N)[C@H](O)[C@H]1O[C@H]1OC[C@](C)(O)[C@H](NC)[C@H]1O (stereo not given in full),1.67% (inactive),
O=C(Nc1ccc([N+](=O)[O-])cc1)Nc1ccc([N+](=O)[O-])cc1,-25.9% (inactive),
CC(C)NCCCC1(C(N)=O)c2ccccc2-c2ccccc21,4.18% (inactive),
CCc1c(C(=O)Nc2cc(S(=O)(=O)N(CC)CC)ccc2O)[nH]c(C)c1C(C)=O,-38% (inactive),
O=C(NCc1ccccc1)[C@H](Cc1ccccc1)NC(=O)[C@@H]1O[C@@H]1C(=O)NCCc1ccc(O)cc1,16.6% (inactive),
COc1ccc(S(=O)(=O)Nc2nnc(CC(C)C)s2)cc1,-11.7% (inactive),
O=C(O)C(=O)Nc1cccc(C2=NN=N[N]2)c1,19.6% (inactive),
CC(C)=CCC/C(C)=C/CO,-11.9% (inactive),
CC1=C(CO)C(=O)O[C@@H]([C@@H](C)[C@H]2CC[C@H]3[C@@H]4C[C@H]5O[C@]56[C@@H](O)C=CC(=O)[C@]6(C)[C@@H]4CC[C@]23C)C1,,3.85 µM (active)
CCN(CC)CCc1nc(-c2ccccc2)no1,-25.1% (inactive),
CC=C(C)C(=O)O[C@H]1C(C)=C[C@]23C(=O)[C@@H](C=C(CO)[C@@H](O)[C@]12O)[C@H]1[C@@H](C[C@H]3C)C1(C)C,20.2% (inactive),
O=C1Cc2cc(Cl)ccc2N1,5.08% (inactive),
c1ccc2occc2c1,-5.08% (inactive),
Cc1cnn(C)c1C(=O)Nc1cc(Nc2ccc3c(C=Cc4ccccn4)n[nH]c3c2)ccc1F,18.7% (inactive),

SMILES,activation,Potency
CC(C)=CCOc1ccc(/C=C/C(=O)c2ccc(OCC=C(C)C)cc2OCC(=O)O)cc1,-1.67% (inactive),
C/C=C/c1ccc(O)c(OC)c1,-0.837% (inactive),
CCNC(=O)Nc1ccc(-c2nc3c(c(N4CCOC[C@H]4C)n2)CCN(C2COC2)C3)cc1,5.73% (inactive),
CCOC(=O)CN1CCCC1=O,-0.837% (inactive),
CCN(CC)C(=O)/C(C#N)=C/c1cc(O)c(O)c([N+](=O)[O-])c1,-3.95% (inactive),
CCC(CC)[C@H](NC(C)=O)[C@@H]1[C@H](O)[C@@H](C(=O)O)C[C@@H]1N=C(N)N,7.36% (inactive),
CS(=O)(=O)c1ccc(-c2cn3ccccc3n2)cc1,-26.8% (inactive),
C=CCN1C[C@H](C(=O)N(CCCN(C)C)C(=O)NCC)C[C@@H]2c3cccc4[nH]cc(c34)C[C@H]21,-8.37% (inactive),
O=C(Oc1ccccc1C(=O)O)c1ccccc1O,-5.02% (inactive),
CCc1cc2cc(OC)c(OC)cc2c(Cc2ccccc2)n1,-22.6% (inactive),
OC(CCCN1CCCCC1)(c1ccccc1)c1ccccc1,-16.4% (inactive),
CN1Cc2cc(C(=O)N3CCC(C4CCNCC4)CC3)ccc2NC(CC(=O)O)C1=O (stereo not given),-16.7% (inactive),
Nc1ncnc(Nc2ccccc2)n1,-16.7% (inactive),
C[C@@H]1CC=CC=CC=CC=C[C@@H](O[C@@H]2O[C@H](C)[C@@H](O)[C@H](N)[C@H]2O)C[C@@H]2O[C@](O)(C[C@@H](O)C[C@@H]3O[C@@H]3C=CC(=O)O1)C[C@H](O)[C@@H]2C(=O)O,-2.86% (inactive),
CON=C(C(=O)N[C@@H]1C(=O)N2C(C(=O)O)=C(Cn3ccc(=N)n3CCO)CS[C@H]12)c1csc(N)n1,23.9% (inactive),
NC(=O)Cc1cccc(C(=O)c2ccccc2)c1N,9.6% (inactive),
CCCCCCCCCCC(CO)CCCCCCCC (stereo not given),16.4% (inactive),
CNCC[C@@H](Oc1ccccc1C)c1ccccc1,-17.6% (inactive),
CCOC(=O)O[C@]1(C(=O)OCCl)CC[C@@H]2[C@H]3CCC4=CC(=O)C=C[C@]4(C)[C@@H]3[C@@H](O)C[C@@]21C,-2.28% (inactive),
NS(=O)(=O)c1cc2c(cc1C(F)(F)F)NC(Cc1ccccc1)NS2(=O)=O (stereo not given),-6.69% (inactive),
